Source: PubChem BioAssay AID1346378 (National Center for Advancing Translational Sciences (NCATS), 2018)
Out of some 420,000 compounds screened, about 540 (0.13%) were called active. Shown is part of a subset that was picked to be rich in actives. Values without a mark were called inactive. Cut-off read from the data, not from the text of the source: active = activity change below about -50%; inconclusive = mostly about -30% to -49%; inactive = weaker than that.

target: Phosphatidylinositol 4-kinase type 2-alpha (Homo sapiens) (UniProt Q9BTU6); assay: qHTS for small molecular inhibitors of PI4K2A; details: purified PI4K2A, ADP-Glo luminescence, 1 h; at 76.9 µM, active compounds read low;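 for activity change, negative = inhibition: -100% = wells without enzyme as full effect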
Summary of the method: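 Compounds are screened against recombinant PI4K2A using PI as substrate and ATP, the latter dispensed at 300 microM. Reactions run one hour at ambient temperature before ADP-Glo detection; full inhibition defined by wells lacking enzyme.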

Sequence of Phosphatidylinositol 4-kinase type 2-alpha (Homo sapiens) (Q9BTU6 whole entry, looked up): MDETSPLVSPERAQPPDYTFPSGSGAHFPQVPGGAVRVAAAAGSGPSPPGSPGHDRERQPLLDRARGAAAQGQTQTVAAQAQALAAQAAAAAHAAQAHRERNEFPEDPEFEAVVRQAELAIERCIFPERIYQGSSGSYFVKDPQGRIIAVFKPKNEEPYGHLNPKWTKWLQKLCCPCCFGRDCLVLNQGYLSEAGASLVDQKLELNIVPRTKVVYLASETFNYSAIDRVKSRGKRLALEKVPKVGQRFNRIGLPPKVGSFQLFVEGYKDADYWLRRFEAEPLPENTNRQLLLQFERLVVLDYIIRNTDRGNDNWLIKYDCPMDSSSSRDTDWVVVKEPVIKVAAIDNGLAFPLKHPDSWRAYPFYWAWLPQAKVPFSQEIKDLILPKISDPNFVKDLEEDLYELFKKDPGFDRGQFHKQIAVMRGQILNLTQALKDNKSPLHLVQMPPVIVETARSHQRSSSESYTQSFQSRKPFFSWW

| Structure (SMILES) | activity change, negative = inhibition |
| --- | --- |
| CN1CC[C@H](c2c(O)cc(O)c3c(=O)cc(-c4ccccc4Cl)oc23)[C@H](O)C1 | -3.75% |
| Cc1cc(NS(=O)(=O)c2ccc3oc(=O)c4ncn(C)c4c3c2)ccc1Br | 3.97% |
| Cc1cc(C)c(NC(=O)CN2C(=O)c3cccnc3Oc3ccc(Cl)cc32)c(C)c1 | -3.1% |
| Nc1ncnc2c1c(I)cn2[C@@H]1C[C@H](N)[C@@H](O)[C@H]1O | -21.5% |
| CCCc1nn2c(=O)cc(COC(=O)c3ccc(NC(=O)C(C)Oc4ccccc4)cc3)nc2s1 (centres undefined) | -2.75% |
| COc1ccc(C(=O)NCC(c2ccc(N(C)C)cc2)N2CCc3ccccc32)c(OC)c1 (centres undefined) | 0.413% |
| Cc1cc(C)cc(-n2ccnc2SCC(=O)Nc2nc3ccccc3s2)c1 | -3.54% |
| C=CC1(C)CC(=O)C2(O)C(C)(O1)C(OC(C)=O)C(O)C1C(C)(C)CCC(O)C12C (centres undefined) | -8.1% |
| O=C(COC(=O)c1ccccc1)c1ccc2c(c1)OCCO2 | -52.5% (active) |
| COc1ccc(-c2cc(C(=O)NC(Cc3c[nH]c4ccccc34)C(=O)O)c(C)o2)cc1OC (centres undefined) | -4.82% |
| CCN(CCCNC(=O)c1ccc(Sc2ccc(C)cc2)c(NC(C)=O)c1)c1cccc(C)c1 | 2.25% |
| Cc1ccccc1OCc1nc2c3cnn(-c4ccccc4F)c3ncn2n1 | -3.76% |
| COC(=O)c1cc(Cl)c(NC(C)=O)cc1OC | -2.22% |
| Cc1ccc(C(=O)NCCSc2c(C)[nH]c3ccccc23)cc1C | -0.18% |
| CC1(C)O[C@@H]2[C@H](O1)[C@@H](CO)O[C@H]2n1c(N2CCCCC2)nc2c(N)ncnc21 | -54.5% (active) |
| COc1ccc(-c2cc(=O)oc3cc(OCC(=O)N[C@@H](Cc4c[nH]c5ccccc45)C(=O)O)ccc23)cc1 | -51.9% (active) |
| Cc1nn2c(=O)cc(COC(=O)c3cccc(NC(=O)COc4ccccc4Cl)c3)nc2s1 | 3.91% |
| Oc1ccc(Cn2cc[nH]c2=S)cc1 | 2.19% |
| N#Cc1c(N2CCCCC2)nc(N)c2c(N)nc(SCC(=O)O)cc12 | -59.8% (active) |
| O=C(OCC(O)CO)c1ccccc1Nc1ccnc2c(C(F)(F)F)cccc12 (centres undefined) | 0.766% |
| O=C(OC1CCOC1=O)c1ccc(-c2nc3ccccc3s2)s1 (centres undefined) | -52.4% (active) |

| Structure (SMILES) | activity change, negative = inhibition |
| --- | --- |
| O=c1nc(N/N=C/c2ccco2)cn[nH]1 | -22.5% |
| CCC(=O)N1CCc2cc(S(=O)(=O)NC(C(=O)NCCc3ccc(C)cc3)C(C)C)ccc21 (centres undefined) | -3.91% |
| Nc1[nH][nH]c(=O)c1N=Nc1ccc2c(c1)OCO2 | -6.7% |
| Cn1c(=O)c2c(-c3ccccc3Br)n(Cc3ccccc3)cc2n(C)c1=O | -1.93% |
| CC1=C(C(=O)OCC(C)C)C(c2ccc(OCc3ccccc3)cc2)N2C(=O)CCSC2=N1 (centres undefined) | 5.39% |
| COc1cccc(C(=O)Nc2ccc3oc(-c4ccc5ccccc5c4)nc3c2)c1 | -2.82% |
| CCOCCn1ccc2c(OCC(=O)NCc3ccc(C)cc3)cccc2c1=O | -5.41% |
| COC(=O)c1cc(NC(=O)CCS(=O)(=O)c2cc(Br)cc3c2N(C(=O)C2CC2)CC3)cc(C(=O)OC)c1 | 1.45% |
| CCC(=O)Nc1ccc2nc(SCC(=O)N3CCc4ccccc43)sc2c1 | -5.07% |
| Cc1nnc(C(=O)NC(C)(C)c2nc(C(=O)NCc3ccc(F)cc3)c(O)c(=O)n2C)o1 | -1.36% |
| CCCCCn1c(=O)[nH]c2cc(C(=O)Nc3ccc(F)cc3)ccc2c1=O | 3.49% |
| COc1cc(OC)c(OC)cc1/C=C/c1nc2cc3ccccc3cc2c(=O)n1-c1ccc(F)c(Cl)c1 | 1.51% |
| Nc1c(C(=O)O)cnn1-c1ccccc1 | -60.3% (active) |
| CCOc1ccc(NC(=O)N(CC(C)C)CC(C)C)cc1 | 7.41% |
| Cc1ccc2oc(=O)c3cnn(CC(=O)NCc4ccccc4Cl)c3c2c1 | 2.09% |
| CCCn1c(=O)c2[nH]c(-c3ccc(OCC(=O)NCCN)cc3)nc2n(CCC)c1=O | -1.34% |
| COc1ccc(-c2onc(C)c2C)cc1S(=O)(=O)NCCc1ccccc1 | 0.384% |
| CCOC(=O)c1ccc(NC(=O)Cn2cc(S(=O)(=O)Cc3ccccc3F)c3ccccc32)cc1 | -0.867% |
| CCCn1ccc2c(OCC(=O)NCc3ccc(F)cc3)cccc2c1=O | 1.12% |
| COc1ccc(-c2nc3ccccc3o2)cc1NC(=O)c1cc([N+](=O)[O-])ccc1N1CCOCC1 | -1.07% |
| Cc1ccccc1NC(=O)c1cc2c([nH]c1=O)CC(C)(C)CC2=O | -0.508% |

| Structure (SMILES) | activity change, negative = inhibition |
| --- | --- |
| CN(Cc1ccccc1)C(=O)c1cn(C)c2ccc(S(=O)(=O)N(C)C3CCCCC3)cc2c1=O | 2.24% |
| Cc1cccc(C)c1NC(=O)c1ccc(N)cc1 | 2.75% |
| CCCCOCCOC(=O)c1cccnc1 | 0.377% |
| CCOC(=O)c1c(C)[nH]c(C)c1S(=O)(=O)NCC(=O)NCc1cccc(C)c1 | -4.08% |
| O=C(NCC(c1cccnc1)N1CCc2ccccc21)c1cccc(C(F)(F)F)c1 (centres undefined) | -0.743% |
| O=C(Oc1ccc(-c2nc(-c3ccccn3)no2)cc1)c1ccccc1 | -59.2% (active) |
| Cc1ccc(NC(=O)Cn2cnc3nc4c(cc3c2=O)CCCC4)cc1Cl | 2.6% |
| CCOCCCn1c(SCC(=O)Nc2ccc(CC)cc2)nc2ccccc2c1=O | 2.57% |
| CO[C@H]1C=CO[C@@]2(C)Oc3c(C)c(O)c4c(O)c(c(/C=N/N5CCN(C)CC5)c(O)c4c3C2=O)NC(=O)/C(C)=C\C=C[C@H](C)[C@H](O)[C@@H](C)[C@@H](O)[C@@H](C)[C@H](OC(C)=O)[C@@H]1C | -8.76% |
| COc1ccc(-c2cn3c(n2)sc2cc(C(=O)Nc4ccccc4F)ccc23)cc1 | -4.68% |
| CC1CC2C3CCC4=CC(=O)C=C[C@]4(C)[C@@]3(F)[C@@H](O)C[C@]2(C)[C@@]1(O)C(=O)CO (some centres undefined) | 2.22% |
| NCC[C@H](O)C(=O)N[C@@H]1C[C@H](N)[C@@H](O[C@H]2O[C@H](CN)[C@@H](O)[C@H](O)[C@@H]2O)[C@H](O)[C@@H]1O[C@H]1O[C@H](CO)[C@@H](O)[C@H](N)[C@@H]1O | inactive |
| Cn1c(-c2ccco2)nc2cc3ccccc3cc21 | -59.4% (active) |
| Cc1oc2ncnc(N3CCOCC3)c2c1C(=O)NCCc1ccccc1 | 5.54% |
| COCCCN1CCC(NC(=O)c2cc(Cl)c(N)c3c2OCC3)CC1 | -0.718% |
| COC(=O)/C=C(/C)N | -1.85% |
| Cc1ccc(C(=O)COC(=O)C(Cc2c[nH]c3ccccc23)NC(=O)c2ccc(Br)cc2)cc1 (centres undefined) | 1.44% |
| COc1cccc(C(=O)Nc2ccc(-c3cc(C(F)(F)F)nn3-c3ccccc3)cc2)c1 | 4.36% |
| CO[C@]1(NC(=O)CSC(F)F)C(=O)N2C(C(=O)O)=C(CSc3nnnn3CCO)CO[C@H]21 | -0.764% |
| CCc1ccccc1NC(=O)c1sc2nc3c(cc2c1N)CN(Cc1ccccc1)CC3 | -2.17% |
| COc1ccc(CNC(=O)c2cc3cccc(OC)c3oc2=O)cc1 | 3.69% |

| Structure (SMILES) | activity change, negative = inhibition |
| --- | --- |
| COc1ccc(Nc2ncc(C(=O)Nc3cc(C)ccc3OC)c3ccccc23)cc1 | 2.21% |
| c1ccc(Cc2c(-c3ccco3)nc3c4ccccc4ccn23)cc1 | -13.4% |
| Cc1ccc(-n2nc(C)c(C(=O)O)c2-n2cccc2)cc1 | 3.8% |
| O=C(NC1CC(=O)N(c2ccccc2)C1)c1ccco1 (centres undefined) | -1.35% |
| Cc1ccc(C(=O)Nc2ccccc2F)cc1S(=O)(=O)N1CCOCC1 | -6.24% |
| CCN1CCN(CCCNC(=O)c2ccc3c(c2)sc2nc(-c4ccc(OC)cc4)cn23)CC1 | -72.4% (active) |
| CCCc1c2oc(C(=O)O)cc(=O)c2cc2c(=O)cc(C(=O)O)n(CC)c12 | 0.586% |
| CCCOC(=O)c1c(NC(=O)c2cc3nc(-c4ccc(OC)cc4)cc(C(F)(F)F)n3n2)sc2c1CCCC2 | -1.38% |
| O=C(COc1cccc(F)c1)Oc1ccc(C(=O)c2ccccc2)cc1 | -2.11% |
| CC1(C)S[C@@H]2[C@H](N=CN3CCCCCC3)C(=O)N2[C@H]1C(=O)O | -3.84% |
| CCOc1ccc(NC(=O)Cn2c(=O)n(CCCC(=O)NCc3ccc4c(c3)OCO4)c(=O)c3ccccc32)cc1 | -1.29% |
| CCc1ccc(NC(=O)CCS(=O)(=O)c2cc3c(cc2Cl)NC(=O)CO3)cc1 | 0.699% |
| COc1cc(C(=O)N2CCN(c3ccc(Nc4ccc(C)cc4)nn3)CC2)cc(OC)c1OC | 1.58% |
| Nc1ccc2c3c(cccc13)C(=O)NC2=O | -1.25% |
| CCC(=O)Nc1ccccc1-c1nc2ccccc2n(CC(=O)Nc2ccc(C)c(C)c2)c1=O | 0.486% |
| CCOc1ccccc1NC(=O)CN1CCN(S(=O)(=O)c2ccc(Br)cc2)CC1 | -3.13% |
| COC(=O)c1ccc(OC)c(Cn2c(=O)n(Cc3ccccc3)c(=O)c3c2c2cc(OC)ccc2n3C)c1 | 4.84% |
| CCOc1ccc(NC(=O)Cn2c(C)ccc(C#N)c2=O)cc1 | 1.57% |
| COc1ccc(C2=NC3(CCCCC3)N(CC(=O)Nc3ccc(C(C)C)cc3)C2=O)cc1 | -3.85% |
| O=C(O)c1ccc(-n2cccc2)cc1O | 1.97% |
| CCOc1ccc(NC(=O)CSc2c3c(nc4ccccc24)CCCC3)cc1 | -3.16% |
